# High-throughput results from PubChem BioAssay.
# EZH2 inh: EZH2/PRC2 methyltransferase inhibitors, primary screen, biochemical, DELFIA time-resolved fluorescence, single point. 57,000 tested, 0.35% active. AID 651548, 2012. inhibition, % at 12.5 µM. PRC2 H3K27 methylation, DELFIA TRF, 1 h;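 active means mean inhibition of replicates at least 50% and every single replicate also reaching 50%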;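 further: dimethyl H3K27 on biotinylated H3 21-44 peptide detected by antibody; plate controls were median neutral control wells for no effect and median positive control wells for full effect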
# Target sequence (Q15910 whole entry, looked up): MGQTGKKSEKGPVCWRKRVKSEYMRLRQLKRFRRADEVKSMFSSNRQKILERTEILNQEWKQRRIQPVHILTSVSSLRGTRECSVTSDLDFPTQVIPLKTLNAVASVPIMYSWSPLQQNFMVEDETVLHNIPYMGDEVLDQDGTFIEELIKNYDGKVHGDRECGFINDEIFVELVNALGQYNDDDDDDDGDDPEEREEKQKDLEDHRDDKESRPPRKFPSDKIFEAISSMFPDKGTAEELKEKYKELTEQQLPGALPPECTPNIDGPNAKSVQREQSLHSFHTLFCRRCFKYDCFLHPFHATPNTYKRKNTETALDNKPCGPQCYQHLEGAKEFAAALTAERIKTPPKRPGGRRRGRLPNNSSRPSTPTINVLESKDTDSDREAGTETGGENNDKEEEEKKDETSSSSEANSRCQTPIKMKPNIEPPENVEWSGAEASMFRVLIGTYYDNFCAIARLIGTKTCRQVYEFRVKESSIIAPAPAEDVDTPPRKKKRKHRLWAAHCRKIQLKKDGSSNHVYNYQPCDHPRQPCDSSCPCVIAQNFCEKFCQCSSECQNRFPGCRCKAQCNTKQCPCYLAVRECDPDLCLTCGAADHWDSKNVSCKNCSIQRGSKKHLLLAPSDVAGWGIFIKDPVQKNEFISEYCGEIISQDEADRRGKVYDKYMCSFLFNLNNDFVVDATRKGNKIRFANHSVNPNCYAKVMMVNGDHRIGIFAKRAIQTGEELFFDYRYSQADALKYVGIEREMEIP
# Numbers without * were called inactive. The sample as a whole holds a higher share of hits than the screen did.
SMILES,EZH2 inh
COC(=O)C(CC#Cc1ccc2c(c1)[C@]1(C(=O)N2)[C@H](c2ccccc2OCCO)N2[C@H](c3ccccc3)[C@H](c3ccccc3)OC(=O)[C@H]2[C@@H]1C(=O)O)C(=O)OC,69*
COc1c(O)cc2c(c1O)[C@H]1O[C@H](CO)[C@@H](O)[C@H](O)[C@@H]1OC2=O,8
COc1ccccc1NC(=O)C(Cc1ccccc1)N1C(=O)C2C3c4ccccc4C(c4ccccc43)C2C1=O (stereo not given),-2
CO[C@@H]1CN(C)C(=O)c2cc(NC(=O)c3cc(C)on3)ccc2OC[C@H](C)N(C(=O)C2CC2)C[C@@H]1C,-27
CO[C@H]1CN(C)C(=O)c2cc(NC(C)=O)ccc2OC[C@H](C)N(C(=O)C2CCC2)C[C@@H]1C,7
CNC[C@@H]1OCCCC[C@H](C)Oc2ccc(NC(=O)NC(C)C)cc2C(=O)N([C@@H](C)CO)C[C@@H]1C,-11
CCOC(=O)c1c(NC(=O)Cn2cnc3ccccc3c2=O)sc2c1CCCC2,9
CCCN(C)C[C@H]1Oc2ncc(C#CCN(C)C)cc2C(=O)N([C@H](C)CO)C[C@@H]1C,-8
COc1ccc(OCC(=O)Nc2sc3c(c2C#N)CCC3)cc1,13
CCC(=O)N(C)C[C@H]1Oc2cc(Br)ccc2S(=O)(=O)N([C@H](C)CO)C[C@H]1C,-3
CC(=O)c1cc(C)c(O)c(COC2OC(CO)C(O)C(O)C2O)c1O (stereo not given),18
COc1ccc(NC(=O)CCC(=O)O)cc1,3
O=C(O)Cc1cccc(OCCCN(Cc2cccc(C(F)(F)F)c2Cl)CC(c2ccccc2)c2ccccc2)c1,85*
Oc1ccc(CCCCC(CCc2ccc(O)cc2)O[C@@H]2OC[C@@H](O)[C@H](O)[C@H]2O)cc1 (stereo not given in full),11
Oc1ccc(/C=C/c2cc(O)cc(O)c2)cc1,-8
N#Cc1c(-c2ccccc2)nc(SCC(=O)Nc2cccc(C(F)(F)F)c2)[nH]c1=O,39
O=C(CSc1n[nH]c(-c2ccc(Cl)cc2)n1)Nc1ccc(Br)c(Cl)c1,-4
Cc1cc(C(=O)Nc2cccc3c2O[C@@H](CN(C)C(=O)Nc2ccc(C(F)(F)F)cc2)[C@H](C)CN([C@@H](C)CO)C3=O)n(C)n1,1
Cc1cc(CSc2cc(C)c(Cl)cc2C)no1,56*
C[C@@H]1CN([C@@H](C)CO)S(=O)(=O)c2ccc(C3=CCCCC3)cc2O[C@H]1CN(C)S(C)(=O)=O,0
CCCCN(CCCC)c1ccc(/C=N/NC(=O)c2ccccc2O)cc1,19
C[C@@H]1CN([C@H](C)CO)C(=O)c2cc(NC(=O)c3ccncc3)ccc2O[C@@H](C)CCCCO[C@@H]1CN(C)C(=O)c1ccccc1,-7
Cc1cccc(S(=O)(=O)N(C)C[C@@H]2OCc3ccccc3-c3ccccc3C(=O)N([C@H](C)CO)C[C@H]2C)c1,-22
Fc1ccccc1-c1nnc(SCc2ccc(Br)cc2)n1Cc1ccco1,79*
CCN(CC)c1ccc(/C=N/NC(=O)c2ccc(C(=O)NO)cc2)c(O)c1,-1
SMILES,EZH2 inh
C[C@@H]1CN([C@H](C)CO)C(=O)Cc2cc(NS(=O)(=O)c3ccccc3)ccc2O[C@H]1CN(C)Cc1ccncc1,8
CCCCOC(=O)c1ccc(N)cc1,4
Oc1ccc([C@H]2Oc3cc(O)cc(O)c3C[C@H]2O)cc1,16
O=C(N[C@H]1CC[C@@H](CCNC(=O)C2CCCC2)O[C@H]1CO)c1ccncc1,21
Cc1cc(C)nc(NS(=O)(=O)c2ccc(Nc3nc(-c4ccc(F)cc4)cs3)cc2)n1,58*
CN(C(=O)CSc1nnc(N)s1)c1ccccc1,-10
CCCN(C)C[C@@H]1Oc2ncc(C#CCOC)cc2C(=O)N([C@@H](C)CO)C[C@@H]1C,21
C=CC(C)(O)CC/C=C(\C)C(=O)OCC1CCC2C(C(=O)O)=COC(OC3OC(CO)C(O)C(O)C3O)C12 (stereo not given),0
Cc1ccccc1NC(=O)CSc1nnc(C23CC4CC(CC(C4)C2)C3)o1,0
CCC1(C)Cc2ccccc2-c2nc3[nH]nc(SCC(=O)Nc4ccc(OC)c(Cl)c4)n3c(=O)c21 (stereo not given),60*
Cc1cc(C)c(C#N)c(SCC(=O)Nc2sc3c(c2C#N)CCC3)n1,6
COc1ccc2c(c1)c(CC(=O)OCc1ccccn1)c(C)n2C(=O)c1ccc(Cl)cc1,56*
CO[C@H]1CN(C)C(=O)c2cc(NC(=O)C3CCOCC3)ccc2OC[C@H](C)N(Cc2cccnc2)C[C@@H]1C,-4
CC1=CC(=O)OC1(O)CCC(C)CC(=O)O (stereo not given),100*
O=C(CNS(=O)(=O)c1ccccc1)Nc1ccc(Cl)c(C(F)(F)F)c1,0
C[C@H]1CN([C@@H](C)CO)C(=O)c2cc(C#Cc3ccccc3)cnc2O[C@@H]1CN(C)CC1CCOCC1,-12
COc1ccccc1CNC(=O)C[C@H]1C=C[C@@H](NC(=O)CN(C)C)[C@@H](CO)O1,8
O=C(NO)c1ccc(C(=O)N/N=C/c2ccc(O)cc2)cc1,4
C[C@@H]1CN([C@@H](C)CO)C(=O)Cc2cc(NC(=O)CCC(F)(F)F)ccc2O[C@H]1CN(C)C(=O)Nc1ccc2c(c1)OCO2,3
CC(C)NC(=O)N(C)C[C@H]1Oc2cc(C#C[C@H](C)O)ccc2S(=O)(=O)N([C@H](C)CO)C[C@H]1C,1
CC(=O)Nc1ccc(NC(=O)CN(C2CCCCC2)S(C)(=O)=O)cc1,5
COC(=O)C(CC#Cc1ccc2c(c1)[C@]1(C(=O)N2)[C@H](C(=O)N2CCCCCCC2)[C@H]2C(=O)O[C@H](c3ccccc3)[C@H](c3ccccc3)N2[C@@H]1c1ccccc1OCCO)C(=O)OC,-10
CCCC#Cc1ccc2c(c1)O[C@H](CN(C)CC1CCOCC1)[C@@H](C)CN([C@H](C)CO)S2(=O)=O,-7
COc1ccc(/C=C/c2cc(O)cc(O[C@@H]3O[C@H](CO)[C@@H](O)[C@H](O)[C@H]3O)c2)cc1,0
CO[C@H]1CN(C)C(=O)c2cc(NC(=O)C3CCC3)ccc2OC[C@@H](C)N(Cc2cccnc2)C[C@@H]1C,8
SMILES,EZH2 inh
CCOC(=O)CSc1n[nH]c(CC)n1,-6
O=c1cc(-c2ccc(O)cc2)oc2c(C3OC(CO)C(O)C(O)C3O)c(O)c(C3OCC(O)C(O)C3O)c(O)c12 (stereo not given),99*
COC(=O)CCCCCCC(=O)N/N=C/c1ccccc1,22
CC(C)C#Cc1cnc2c(c1)C(=O)N([C@@H](C)CO)C[C@H](C)[C@H](CN(C)S(=O)(=O)c1cn(C)cn1)O2,1
CC1OC(Oc2cc(O)c3c(=O)cc(-c4ccc(O)cc4)oc3c2C2OC(CO)C(O)C(O)C2O)C(O)C(O)C1O (stereo not given),2
CO[C@@H]1CN(C)C(=O)c2cc(NC(=O)C3CCCC3)ccc2OC[C@H](C)N(C(=O)CC2CC2)C[C@H]1C,-1
O=C(N[C@@H]1CC[C@@H](CCNC(=O)C2CCOCC2)O[C@@H]1CO)c1ccccn1,-2
O=C(NCCN1CCOCC1)C1CC(c2ccc(Cl)c(Cl)c2)=NO1 (stereo not given),9
CC(C)NC(=O)N(C)C[C@H]1Oc2ccc(NC(=O)Nc3ccc(F)cc3)cc2CC(=O)N([C@H](C)CO)C[C@@H]1C,-14
CS(=O)(=O)N(CC(=O)Nc1ccc(Cl)c(Cl)c1)c1ccc(Br)cc1,55*
Cc1ccc(S(=O)(=O)N(C(=O)C2CCCCC2)c2ccc3oc(=O)sc3c2)c(C)c1,54*
O=c1cc(-c2ccc(O)cc2)oc2c(C3OCC(O)C(O)C3O)c(O)c(C3OC(CO)C(O)C(O)C3O)c(O)c12 (stereo not given),58*
